# About 50,000 (12%) of roughly 420,000 compounds were called active. Entries that show only a call come without a potency. Not shown: some 26% with an inconclusive outcome. This is one part of a sample in which actives are shown more often than they occur. The call rests on the fitted dose curve; in most records, active means well fitted inhibition curve with a large enough effect; inconclusive means small, poorly fitted or top-dose-only effect; inactive means flat fitted curve, though single readings scatter.
# Assay: qHTS for Inhibitors of human tyrosyl-DNA phosphodiesterase 1 (TDP1): qHTS in cells in presence of CPT; further: nearly all actives have a fitted effect of over 55% in size
# Details: chicken DT40 Tdp1-/-;hTDP1 cells + 20 nM CPT, ATP luminescence, 48 h; series mostly up to 46.2 µM
# Outline: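 Cell growth measured by CellTiter-Glo luminescence after a minimum 48 h, 37 C compound exposure with 20 nM CPT in Tdp1-knockout DT40 cells stably expressing hTDP1, seeded 400/well; qHTS titration format.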
# Potency means the concentration at half of the fitted maximal effect.
row,SMILES,Potency
1,COc1ccc(-c2noc(CSc3ccc(C)cc3)n2)cc1,inactive
2,CC[C@]1(O)CC2CN(CCc3c([nH]c4ccccc34)[C@@](C(=O)OC)(c3cc4c(cc3OC)N(C=O)[C@H]3[C@@](O)(C(=O)OC)[C@H](OC(C)=O)[C@]5(CC)C=CCN6CC[C@]43[C@@H]65)C2)C1 (stereo partly drawn),0.146 µM (active)
3,CCOc1ccc(-c2nnc(-c3ccco3)o2)cc1,inactive
4,COc1ccc(-c2cc(C(F)(F)F)n3nc(C(=O)N4CCOCC4)c(Cl)c3n2)cc1,16.4 µM (active)
5,O=C(NCc1ccccc1)C1CCCN(c2nc3ccsc3c(=O)s2)C1 (stereo not drawn),inactive
6,CCOc1ccccc1NC(=O)CCn1cnnn1,inactive
7,CCn1ccnc1C[C@@H]1COc2ccccc2O1,inactive
8,CCOC(=O)C1(Cc2cccc(OC)c2)CCCN(C(=O)CCSC)C1 (stereo not drawn),inactive
9,COc1ccc(S(=O)(=O)N2C[C@H]3CON(C)[C@H]3C[C@H]2c2cccc(Br)c2)cc1,inactive
10,O=C(O)C1=CCCN(CCON=C(c2ccccc2)c2ccccc2)C1,inactive
11,CC12CCC(C(=O)N3CCN(c4ncccn4)CC3)(c3nc4ccccc4nc31)C2(C)C (stereo not drawn),inactive
12,COc1ccccc1CC(=O)NCCc1c[nH]c2ccccc12,inactive
13,CCCCN1C(N)=NC[C@@H]1Cc1ccccc1,7.31 µM (active)
14,Cc1ccccc1OCC(=O)N(Cc1cccc(F)c1)C1CCS(=O)(=O)C1 (stereo not drawn),inactive
15,N#Cc1ccc(OCC(=O)NC(=O)NC2CCS(=O)(=O)C2)cc1 (stereo not drawn),inactive
16,COc1ccc(NC(=O)C2CCC(CNS(=O)(=O)c3csc(C(N)=O)c3)CC2)cc1OC (stereo not drawn),inactive
17,COC(=O)COc1cccc2c(=O)n(CC(=O)NCc3ccccc3)ccc12,1.84 µM (active)
18,COc1cc(NC(=S)N2CCCC(C)C2)c(OC)cc1Cl (stereo not drawn),inactive
19,C/C(=N/N1CCN(Cc2cccc3ccccc23)CC1)c1cccnc1,inactive
20,COc1ccccc1C1CCN(c2ccc([N+](=O)[O-])cn2)CC1,inactive
21,C[C@H]1CC[C@]2(O[C@@H](CCO)C[C@@H](O)[C@@H]2O)O1,inactive
22,N#CCC(=O)N/N=C/c1cn(Cc2ccc3ccccc3c2)c2ccccc12,5.8 µM (active)
23,Cc1cc(NC(=O)CCC(=O)N(CC(=O)NCC2CCCO2)c2ccccc2)no1 (stereo not drawn),inactive
24,O=c1n(Cc2cccc(C(F)(F)F)c2)c2ccccc2c2nc(-c3ccccc3)nn12,23.1 µM (active)
25,Cc1cc(Cl)ccc1NC(=S)N1CCC(C(N)=O)(N2CCCCC2)CC1,inactive
26,Cc1ccc(OC(=O)c2ccccc2C(=O)OCC(F)(F)C(F)F)cc1,inactive

row,SMILES,Potency
1,COc1ccc(N2CCN(C(=O)c3ccc(N4CCCCS4(=O)=O)cc3)CC2)cc1,inactive
2,O=[N+]([O-])c1ccc(S(=O)(=O)N2CCN(c3nc(-c4ccccc4)nc4ccccc34)CC2)cc1,inactive
3,Cn1cnc2c1c(=O)n(Cc1ccccc1C#N)c(=O)n2C,inactive
4,CC(C)CC(CO)N1CCN(C(=O)c2ccc(Cl)cc2Cl)CCC1=O (stereo not drawn),inactive
5,CCCCc1nc(NCc2ccccc2)c(C#N)c2c1CCCC2,inactive
6,O=C(Nc1ccc2c(c1)OCO2)C1CC(c2c(F)cccc2Cl)=NO1 (stereo not drawn),inactive
7,CCNC(=O)N1CCN(S(=O)(=O)c2ccc3c(c2)OCCCO3)CC1,inactive
8,COc1ccccc1-c1cc2nc(C)c(CCC(=O)O)c(C)n2n1,inactive
9,CCCCc1nc(NCCN)c(C#N)c2c1CSC(C)(C)C2,20.6 µM (active)
10,Cc1oc2cc(Br)c(O)c(Br)c2c1C(=O)c1ccccc1,inactive
11,Cc1cccc(C)c1NC(=O)COC(=O)c1ccccc1O,inactive
12,COc1ccccc1OCCCC(=O)Nc1ccc2c(c1)OCCO2,inactive
13,CCCNC(=O)C1(C)CCN(C(=O)c2cc(F)ccc2C)C1 (stereo not drawn),inactive
14,CN(C)c1ccc(C2N(C)C(=O)c3ccccc3N2C)cc1 (stereo not drawn),inactive
15,Cc1sc2c(c1C)c(=O)n(-c1ccccc1)c(=O)n2CC(=O)NCC1CCCO1 (stereo not drawn),inactive
16,COc1cccc(NC(=O)CCNS(=O)(=O)c2ccc3c(c2)oc(=O)n3C)c1,inactive
17,COc1ccc(S(=O)(=O)N2CCN(CC(=O)NCC3(N4CCOCC4)CCCCC3)CC2)cc1,inactive
18,COc1ccc(-n2c(-c3ccc(OC)c(OC)c3)n[nH]c2=S)cc1,inactive
19,CCOC(=O)c1ccccc1NC(=O)CSc1nc2c(sc(=S)n2CC)c(=O)[nH]1,inactive
20,Cc1cc(C(=O)NC2CCN(Cc3ccccc3)CC2)n[nH]1,inactive
21,Cc1ccc(C(=O)Nc2nc3ccc(Cl)cc3s2)o1,inactive
22,O=S(=O)(NCCc1csc(-c2ccccc2)n1)c1cccnc1,inactive
23,O=C(NNC(=O)c1cc(-c2ccccc2Cl)nc2ccccc12)c1csc(N2CCOCC2)n1,inactive
24,CN(CC(=O)Nc1ccc(Cl)cc1)C(=O)c1ccc(COc2ccccc2)cc1,inactive
25,COc1ccccc1C(=O)NNC(=O)CCN1C(=O)/C(=C\c2ccccc2)SC1=S,inactive
26,COc1ccc(NC(=O)CCCN2C(=O)CCn3nc(-c4cn(C)c5ccccc45)cc32)cc1OC,18.4 µM (active)

row,SMILES,Potency
1,CCOC(=O)c1cc2c(=O)n3ccccc3nc2n(CC2CCCO2)c1=NC(=O)c1ccccc1Br (stereo not drawn),inactive
2,COc1cc(NC(=S)NCc2ccco2)c(OC)cc1Cl,inactive
3,CC(=O)c1c(C)[nH]c(C(=O)OCC(=O)Nc2c(C)n(C)n(-c3ccccc3)c2=O)c1C,inactive
4,O=C(COc1ccc2ccc(=O)oc2c1)NCC(O)c1ccccc1 (stereo not drawn),inactive
5,COC(=O)COc1ccc2c(c1C)O/C(=C\c1ccco1)C2=O,inactive
6,CCCc1cc(=O)[nH]c(SCC(=O)c2c(N)n(CC(C)C)c(=O)n(C)c2=O)n1,7.31 µM (active)
7,Cc1cccc(-c2noc(-c3ccc(F)cc3)n2)c1,inactive
8,CCC(=O)N1CCc2cc(Br)cc(S(=O)(=O)CCC(=O)NCc3ccccc3OC)c21,inactive
9,Cc1cc(-c2ccc(/C=N/n3cnnc3)o2)c([N+](=O)[O-])cc1C,inactive
10,O=C(O)c1ccc(NN=CC2=C(N3CCOCC3)/C(=C/c3ccccc3)CC2)cc1,1.46 µM (active)
11,C=CCc1cc(C)ccc1OCCCn1ccnc1,inactive
12,Cc1ccc2nc(/C(C#N)=C\c3ccc(OC(=O)c4cccs4)cc3)[nH]c2c1,14.6 µM (active)
13,Cc1cc(C)c(NC(=O)CSc2nc3nccnc3c(=O)n2CCc2c[nH]c3ccccc23)c(C)c1,inactive
14,CC(=O)c1c(C)[nH]c(C(=O)COc2ccc3c(C)cc(=O)oc3c2)c1C,16.4 µM (active)
15,CCOc1ccc(N(C)Cc2cc(=O)oc3ccc(OC)cc23)cc1,inactive
16,CC(Cc1cccs1)NC(=O)NC1CCCCC1 (stereo not drawn),inactive
17,O=C(O)C1C2C=CC(O2)C1C(=O)Nc1ccccn1 (stereo not drawn),inactive
18,COCCOC(=O)c1c(C)oc2cc(Br)c(OCC(N)=O)cc12,inactive
19,CC(C)(C)[C@H]1C=C(C(=O)NCc2ccccc2)O[C@@H](OCc2ccc(CO)cc2)C1,18.4 µM (active)
20,COc1cc(CC(=O)N2CCC(n3nccc3NC(=O)C3CC3)CC2)cc(OC)c1OC,inactive
21,Cc1csc(=O)n1CCC(=O)OCC(=O)NNC(=O)c1ccc(Br)cc1,inactive
22,Oc1c(C(c2ccc(F)cc2)N2CCN(Cc3ccccc3)CC2)sc2nc(-c3ccco3)nn12 (stereo not drawn),inactive
23,Cc1c(Cl)cccc1NC(=O)C1CCCN(C(=O)c2cnn(-c3ccccc3)c2-n2cccc2)C1 (stereo not drawn),23.1 µM (active)
24,Nc1nc2c(ncn2[C@@H]2O[C@H](CNCc3ccc(OCCCN4CCOCC4)cc3)[C@@H](O)[C@H]2O)c(=O)[nH]1,inactive
25,COc1cccc(-n2cc(C(=O)O)c3ccccc3c2=O)c1,inactive
26,CC(=O)c1cccc(-c2cnc3c(NC=O)cc(-c4ccccc4Oc4ccccc4)cn23)c1,14.6 µM (active)

row,SMILES,Potency
1,CCCCC[C@H]1CN(C2CCCCC2)C(=O)[C@@H]1CC(=O)NCc1ccc(OC)cc1,16.4 µM (active)
2,CCN(C(=O)COc1ccc(C(=O)c2ccccc2)cc1)c1ccccc1,18.4 µM (active)
3,CCc1nc2ccc(C(=O)N(C)Cc3ccco3)cn2c1N(C)C(=O)Cc1ccccc1,inactive
4,CCCCOc1ccc(C(=O)NCc2ccncc2)cc1,inactive
5,CCOC(=O)C1CCCN(C(=O)c2cncc(Br)c2)C1 (stereo not drawn),inactive
6,Cc1nc(S(=O)(=O)c2ccc(Br)cc2)nc2c1CCC2,inactive
7,CCc1ccc(Oc2coc3cc(O)ccc3c2=O)cc1,inactive
8,O=C(Cc1ccccc1)n1nc(-c2ccccc2)nc1NCc1ccco1,inactive
9,C/C(=N\NC(=O)Cc1ccccc1[N+](=O)[O-])c1cccnc1,inactive
10,O=c1cc(-c2ccccc2)n2c(SCc3ccccc3)nnc2[nH]1,inactive
11,COc1cc(C2CC(=O)Oc3cc(OC)c(OC)c(OC)c32)cc(OC)c1OC (stereo not drawn),inactive
12,CC1COc2ccccc2N1C(=O)c1cccnc1Cl (stereo not drawn),inactive
13,O=C(Cn1c(=O)n(-c2ccc(F)cc2)c(=O)c2sc3ccccc3c21)NC1CCCC1,inactive
14,C=CCn1c(SCC(=O)Nc2nc3ccccc3s2)nnc1-c1ccccc1O,inactive
15,Cc1ccc(C)c(S(=O)(=O)n2nc(C)c(S(=O)(=O)N3CCC(C)CC3)c2C)c1,inactive
16,CCCNC(=O)C1(C)CCCN(Cc2cccc(C(F)(F)F)c2)C1 (stereo not drawn),18.4 µM (active)
17,CCc1cccc(C)c1NS(=O)(=O)c1ccc(-c2cc(C)no2)s1,0.411 µM (active)
18,Cc1cccc(N2CCN(C(=O)COCc3cc(-c4ccc5c(c4)OCO5)on3)CC2)c1C,inactive
19,COc1ccc(OCC(=O)NCCS(=O)(=O)N2CCN(c3ccc(F)cc3)CC2)cc1,inactive
20,O=C(COC(=O)c1ncc(Cl)c(Cl)c1Cl)NCc1cccs1,inactive
21,CCCC/S(C)=N/S(=O)(=O)c1ccc(C)cc1 (stereo not drawn),inactive
22,Cc1nn(C(C)(C)C)c(OC(=O)CC(C)C)c1S(=O)(=O)c1ccccc1,inactive
23,Cc1cccc(Cn2c(SCCO)nc3c2c(=O)n(C)c(=O)n3C)c1,25.9 µM (active)
24,COc1cc(NS(=O)(=O)c2ccc(NC(=O)c3ccc([N+](=O)[O-])cc3)cc2)ncn1,inactive
25,CN(Cc1c(F)cccc1Cl)C(=O)COC(=O)Cn1cnc2ccccc2c1=O,inactive
